Results as given in PubChem BioAssay AID463173 (ICCB-Longwood Screening Facility, Harvard Medical School, 2010).
Hit rate of the full screen: of about 52,000 compounds, about 1,700 (3.3%) were called active. This excerpt belongs to a sample that is enriched for actives. A number with no mark means an inactive call. Cut-off read from the data, not from the text of the source: active = survival mostly below about 52% (no sharp cut-off); inactive = mostly above about 56%.

Tested on: Wild type
Assay: growth inhibition of S. aureus wild type versus tarO mutant, primary screen, teichoic acid synthesis inhibitors, RN4220, OD600 (AID 463173)
Settings: S. aureus RN4220 wild type/DeltatarO growth, OD600, 18 h, hits give low values, screened at 18.75 µg/mL (by protocol)

Row | SMILES | survival
1 | CC(C)CCN(Cc1ccco1)C(=O)c1cc2c(s1)-c1ccccc1OC2 | 7% (active)
2 | Cc1ccc(N2CC(NC(=O)CCc3ccccc3)CC2=O)cc1 (stereo not drawn) | -3% (active)
3 | CN(C)N1C(=O)CC(N2CCCC2)C1=O (stereo not drawn) | 101%
4 | COc1cc(NC(=O)CCc2c(C)n(C)c3cc(-c4ccccc4C)nn3c2=O)cc(OC)c1OC | 130%
5 | Cc1ccc(N(C)C(=O)Cn2cc(S(=O)(=O)N3CCCC3)c(S(=O)(=O)N3CCCC3)c2)cc1 | 73%
6 | COc1ccc(N(Cc2cccs2)C(=O)c2ccc(OCC(C)C)cc2)cc1 | 113%
7 | Cc1[nH]c2ccccc2c1C1(O)C(=O)N(Cc2ccccc2)c2ccc(Br)cc21 (stereo not drawn) | 14% (active)
8 | Nc1ccc2nc(CCc3ccccc3)[nH]c2c1 | 106%
9 | CCOC(=O)c1noc2ncn(CC(=O)Nc3cc(Cl)ccc3OC)c(=O)c12 | 76%
10 | C=CCn1c(C(=O)OCC)cc2oc(C)cc21 | 111%
11 | COc1ccc(NCc2nnc3n2CCCCC3)c(OC)c1 | 73%
12 | CC(Oc1ccccc1)C(=O)Nc1c(C(=O)Nc2cccc(F)c2)oc2ccccc12 (stereo not drawn) | 57%
13 | CCOC(=O)c1c(NC(=O)c2ccc(F)cc2)sc2c1CCC(CC)C2 (stereo not drawn) | 3% (active)
14 | Cc1ccc(C)c(NC(=O)CN(Cc2ccccc2)S(=O)(=O)c2ccc3nc(C)sc3c2)c1 | 66%
15 | CC1(C)N=C2C(=[N+]1[O-])CCC/C2=N/O | 110%
16 | CCC(Oc1ccc(F)cc1)C(=O)Nc1nc(-c2ccc(F)cc2)ns1 (stereo not drawn) | -1% (active)
17 | Cc1cccc(-c2nc(SCCCOc3ccccc3Cl)n3[nH]c(=O)cc3n2)c1 | 65%
18 | CCOC(=O)c1cc(-c2ccccc2)n(-c2cccc(C(=O)Nc3ccc(OCC)cc3)c2)c1C | 10% (active)
19 | CCOc1ccc(-c2cn3c(n2)sc2cc(C(=O)NCCCN4CCCCC4)ccc23)cc1 | -1% (active)
20 | CCOC(=O)c1cnc2c(Cl)c(Cl)ccc2c1Nc1ccc(N(C)C)cc1 | 80%

Row | SMILES | survival
21 | Cn1c(=O)c2c(-c3ccccc3)n3c(c2n(C)c1=O)C(c1ccc([N+](=O)[O-])cc1)Nc1ccccc1-3 (stereo not drawn) | 21%
22 | Cc1ccc(Nc2nc3ccccc3nc2-n2nc(C)cc2C)c(Cl)c1 | 88%
23 | CCCNS(=O)(=O)c1ccc(OCC(=O)NCc2ccccn2)cc1 | 122%
24 | CCOc1ccc(-c2c(C)nn3c(C)c(C(=O)Nc4cccc(Cl)c4C)cnc23)cc1OCC | 67%
25 | Cc1cccc(OCc2cc(=O)n3c4c(sc3n2)CCCC4)c1C | 128%
26 | Cc1ccccc1NC(=O)c1ccccc1NC(=O)c1ccccc1F | 89%
27 | COC(=O)c1ccc(NC(=O)c2cccc3c2C(=O)N(C2CCCCC2)C3)cc1 | 88%
28 | COc1ccc(NC(=O)c2c(NCc3cccc(OC)c3)sc3c2CCC3)cc1 | 65%
29 | CCOc1ccc(CNC(=O)CCS(=O)(=O)c2cc3c4c(c2)CCN4C(=O)CC3)cc1 | 71%
30 | O=C(NCCc1nc2ccccc2n1Cc1ccc(Cl)cc1Cl)c1ccco1 | 76%
31 | COc1ccc(C2(CNC(=O)C(=O)Nc3ccc(C)c(Cl)c3)CCCC2)cc1OC | 83%
32 | CCCCc1ccc(Nc2ncnc3c2cnn3-c2ccc(C)cc2)cc1 | -1% (active)
33 | COc1cccc(/C=N/NC(=O)CSCc2ccccc2)c1O | 108%
34 | CCc1nc(SCc2ccccc2)[nH]c(=O)c1C | 102%
35 | Cc1ccc(Cn2c(SCC(=O)NCc3ccccc3)nc3ccsc3c2=O)cc1 | 76%
36 | Cc1cc([N+](=O)[O-])ccc1NC(c1nnc(-c2ccccc2)o1)c1ccccc1F (stereo not drawn) | 99%
37 | Cc1ccc2c(c1)C(c1ccccc1)N(C(=O)c1ccc(S(=O)(=O)N3CCCCC3)cc1)CC(=O)N2 (stereo not drawn) | 86%
38 | Cc1cc2n(n1)C(c1cc(C(C)(C)C)c(O)cc1O)Nc1ccccc1-2 (stereo not drawn) | 115%
39 | Cc1ccc(OCCCn2c(C3CC(=O)N(c4cccc(Cl)c4)C3)nc3ccccc32)c(C)c1 (stereo not drawn) | 90%
40 | CCOC(=O)CNC(=O)c1cc2c(=O)oc3ccccc3c2s1 | 146%

Row | SMILES | survival
41 | O=S(=O)(Nc1nc2n(n1)C(c1ccc(F)cc1)C=C(c1ccc(Cl)cc1)N2)c1ccccc1 (stereo not drawn) | 57%
42 | Fc1ccc(CNc2nc(-c3ccccc3)cc(C(F)(F)F)n2)cc1 | -3% (active)
43 | COc1cc(C2c3c(-c4ccccc4O)n[nH]c3C(=O)N2Cc2ccco2)ccc1OCC(C)C (stereo not drawn) | 43%
44 | CCOc1nc(-c2ccccc2)ccc1-c1noc(-c2ccc(C)cc2)n1 | 109%
45 | CCN1CCC(N(Cc2ccc(F)cc2)C(=O)Nc2cc(Cl)ccc2C(=O)OC)CC1 | 80%
46 | CCOc1ccc(-c2oc3cc(Cl)ccc3c(=O)c2O)cc1OC | 103%
47 | CC(Oc1ccccc1)C(=O)Nc1ccc(C(=O)OCc2cc(=O)n3ccsc3n2)cc1 (stereo not drawn) | 72%
48 | CCOc1ccccc1CNC(=O)c1ccc2c(c1)N(Cc1ccc(C)cc1)CCS2 | 79%
49 | CCOc1ccccc1CNC(=O)Cn1nc(N2CCN(c3ccccc3)CC2)ccc1=O | 82%
50 | Cc1ccc2nc(NCc3ccccc3Cl)c3nnnn3c2c1 | 94%
51 | Cn1c(-c2ccc(NC(=O)c3ccccc3)cc2)n[nH]c1=S | 113%
52 | CCOC(=O)c1c(C)oc2nc(C)nc(N3CCN(c4ccccc4)CC3)c12 | 68%
53 | COCCCNC(=O)C1CCN(c2nnc(-n3cccc3CNc3ccc(C)cc3)s2)CC1 | 72%
54 | CCC(=O)Nc1ccc(CC)cc1-c1nc2ccccc2n(CC(=O)Nc2ccccc2C)c1=O | 88%
55 | Cc1nnc(N2C(=O)c3oc4ccccc4c(=O)c3C2c2ccc(F)cc2)s1 (stereo not drawn) | 79%
56 | CCOc1ccc(C2CC(=O)c3c([nH]c(C(=O)OC4CCCCCC4)c3C)C2)cc1 (stereo not drawn) | 79%
57 | Clc1ccccc1C(c1nnnn1Cc1ccco1)N1CCN(Cc2ccco2)CC1 (stereo not drawn) | 111%
58 | CCC(=O)C1=C(c2ccc(F)cc2)N(C(=O)CC)n2c(nnc2C2CCCCC2)S1 | 78%
